APOBEC3G inh: blocks human APOBEC3G single-stranded DNA deamination | recombinant A3G, ssDNA deamination FAM/TAMRA fluorescence | 330,000 compounds, 0.28% hits | AID 493012 | Q9HC16 | inhibition, % at 20 µM;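 active = inhibition of at least 40% at 20 µM, with no more than 30% in the related APOBEC3A deaminase screen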;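 also: plate controls were DMSO wells with A3G for no effect and wells lacking A3G enzyme for full effect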
PHOSPHO1 block: PHOSPHO1 (human) inhibition. Q8TCT1. inhibition, % at 13.3 µM. recombinant PHOSPHO1, absorbance phosphatase assay. AID 1565. 290,000 compounds, 1.1% hits; in the data active = inhibition above about 60%
PABP polyA inh: PABP-poly(A) binding inhibition; PABP-poly(A) RNA binding, fluorescence polarization; AID 2014; 290,000 compounds, 1% hits; calls only at 35 µM;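 also: calls also rest on retests at 20 µM and on dose response follow-up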
Target sequence (P11940 whole entry, looked up): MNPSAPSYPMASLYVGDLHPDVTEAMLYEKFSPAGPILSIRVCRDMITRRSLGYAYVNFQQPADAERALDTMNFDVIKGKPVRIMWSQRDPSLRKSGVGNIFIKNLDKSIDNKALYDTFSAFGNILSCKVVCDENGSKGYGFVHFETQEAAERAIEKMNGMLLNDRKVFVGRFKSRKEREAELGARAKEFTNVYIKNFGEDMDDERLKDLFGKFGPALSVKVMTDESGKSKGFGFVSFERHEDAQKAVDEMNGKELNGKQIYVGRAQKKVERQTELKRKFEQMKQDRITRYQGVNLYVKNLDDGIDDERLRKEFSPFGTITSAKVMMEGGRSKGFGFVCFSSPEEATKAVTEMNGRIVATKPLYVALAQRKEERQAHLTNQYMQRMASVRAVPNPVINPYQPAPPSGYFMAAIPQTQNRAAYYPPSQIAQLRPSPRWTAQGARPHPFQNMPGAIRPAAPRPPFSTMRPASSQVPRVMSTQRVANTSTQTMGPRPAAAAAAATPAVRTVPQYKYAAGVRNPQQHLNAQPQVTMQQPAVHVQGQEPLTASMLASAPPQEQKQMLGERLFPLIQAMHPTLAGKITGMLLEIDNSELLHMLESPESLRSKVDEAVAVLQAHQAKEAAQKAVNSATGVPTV
A3A deaminase: inhibitors of human APOBEC3A DNA deaminase | P31941 | recombinant A3A, FAM/TAMRA ssDNA deamination fluorescence | inhibition, % at 20 µM | 330,000 compounds, 0.41% hits | AID 493011;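 active = at least 40% inhibition at 20 µM here, with at most 30% in a related deaminase screen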;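 also: plate controls were A3A with DMSO for no effect and wells lacking A3A enzyme for full effect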
eIF4H FP inh: inhibitors of RNA binding by human eIF4H. Q15056. 290,000 compounds, 0.94% hits. inhibition, % at 35 µM. AID 2012. eIF4H fluorescence polarization binding assay;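 also: calls also rest on retests at 20 µM and on dose response follow-up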
MLLE-PAM2 inh: inhibitors of microRNA-mediated deadenylation, human PABP1 MLLE binding; GST-MLLE / FITC-PAM2 fluorescence polarization; P11940; inhibition, % at 20 µM; 360,000 compounds, 0.36% hits; in the data active = inhibition above about 35%, passing the limit was not always enough;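 also: plate controls were DMSO wells with GST-MLLE for no effect and wells lacking GST-MLLE protein for full effect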
Starred values were filed as active, the others as inactive. An excerpt weighted towards active compounds, which were near 2.6% of everything screened. Unless noted, no rule for the calls is given here.

`CCCCCCn1c(=O)[nH]c2nc3cc(N)c(C)cc3nc2c1=O` gave PHOSPHO1 block 5, PABP polyA inh active, eIF4H FP inh 65 and MLLE-PAM2 inh inactive.
For Cn1cc(Br)c(C(=O)NC2C3CC4CC(C3)CC2C4)n1 (stereo unspecified) the results were APOBEC3G inh -10, PHOSPHO1 block -11, PABP polyA inh inactive, A3A deaminase -2, eIF4H FP inh -8 and MLLE-PAM2 inh 12.
CCOc1ccc(CC(=O)N2CCN=C2SCc2ccc([N+](=O)[O-])cc2)cc1 was read as APOBEC3G inh -2, PHOSPHO1 block 32, PABP polyA inh active, A3A deaminase 5, eIF4H FP inh active and MLLE-PAM2 inh 3.
CC(C)NC(=O)C1(C)CCCN1Cc1ccccc1C#N (stereo unspecified) was read as MLLE-PAM2 inh 19.
`Cc1ccc(C2=NNC(C(O)C(O)C(O)C(O)CO)S2)cc1` (stereo unspecified) gave APOBEC3G inh -1, PHOSPHO1 block 90*, PABP polyA inh inactive, A3A deaminase -1, eIF4H FP inh -7 and MLLE-PAM2 inh 18.
CCCNC(=O)N(C)C[C@@H]1Oc2cc(Br)ccc2S(=O)(=O)N([C@@H](C)CO)C[C@H]1C was read as MLLE-PAM2 inh 0.
`O=C(Cn1cnc([N+](=O)[O-])n1)c1ccc(O)c(O)c1` gave APOBEC3G inh -6, PHOSPHO1 block 11, PABP polyA inh inactive, A3A deaminase -3, eIF4H FP inh 13 and MLLE-PAM2 inh -9.
CC(C)(C)n1nc2c(c1NC(=O)c1cccc(Cl)c1)CS(=O)(=O)C2 was read as APOBEC3G inh 4, PHOSPHO1 block 65*, PABP polyA inh inactive, A3A deaminase -5, eIF4H FP inh -19 and MLLE-PAM2 inh 7.
For CCSC1=C(C#N)C(c2ccc3c(c2)OCO3)C2=C(CCCC2=O)N1 (stereo unspecified) the results were APOBEC3G inh -8, PHOSPHO1 block 6, PABP polyA inh inactive, A3A deaminase -1, eIF4H FP inh -6 and MLLE-PAM2 inh 0.
For Cc1ccc(C)c(NC(=O)CSc2sc3c(O)cc(=O)[nH]c3c2C#N)c1 the results were APOBEC3G inh 19, PHOSPHO1 block 19, PABP polyA inh inactive, A3A deaminase 17, eIF4H FP inh 9 and MLLE-PAM2 inh -14.
For Cc1cc(Sc2ncnc(N)c2[N+](=O)[O-])ncn1 the results were APOBEC3G inh -7, PHOSPHO1 block 38, PABP polyA inh inactive, A3A deaminase -8, eIF4H FP inh 3 and MLLE-PAM2 inh 46*.
Screening Cc1cc(C)c2nc3s/c(=C/c4ccccc4)c(=O)n3c2c1 returned PHOSPHO1 block 93*, PABP polyA inh inactive and eIF4H FP inh 3.
`NC(=O)c1sc2nc(N3CCCCC3)c3c(c2c1N)CCCC3` gave APOBEC3G inh 1, PHOSPHO1 block 67*, PABP polyA inh inactive, A3A deaminase -2, eIF4H FP inh -4 and MLLE-PAM2 inh -9.
`O=C(Cc1cccc(NC(=O)C2CCCN(C(=O)C3CCCC3)C2)c1)Nc1ccc(C(=O)N2CCCCC2)cc1` (stereo unspecified) gave MLLE-PAM2 inh -11.
O=C(NCc1ccco1)c1cccn2c(=O)c3cc4ccccc4cc3nc12 was read as PHOSPHO1 block 100*, PABP polyA inh inactive and eIF4H FP inh 25.
N#CC1=C(N)C(C#N)(C#N)C(c2cccnc2)C2CCCC=C12 (stereo unspecified) was read as APOBEC3G inh -6, PHOSPHO1 block 10, PABP polyA inh inactive, A3A deaminase -6 and eIF4H FP inh 120*.
Screening COc1cc(C(=O)N2CCCCC2c2cc(C(=O)Nc3ccccc3Cl)no2)cc(OC)c1C (stereo unspecified) returned MLLE-PAM2 inh -4.
For COCC(C)n1c(C)cc(C(=O)COC(=O)c2ccc3c(c2)NC(=O)CS3)c1C (stereo unspecified) the results were APOBEC3G inh 1, PHOSPHO1 block -7, PABP polyA inh inactive, A3A deaminase 0, eIF4H FP inh 43 and MLLE-PAM2 inh 39*.

Compound activity: PubChem BioAssay, Sanford-Burnham Center for Chemical Genomics
